Source: PubChem
A selection follows.
aSyn 5UTR act: Activators working through SNCA 5'UTR binding (MLPCN). activity score, % (tested at 7.5 µM), hits read low. hit rate 7.1% among 300,000. alpha-synuclein 5'UTR reporter, activators screen; in the data active = activity score below about -60%
An asterisk follows results filed as active.

SMILES | aSyn 5UTR act
CCCCc1ccc(-c2csc(/C(C#N)=C\c3ccco3)n2)cc1 | -106*
Cc1cc(C(=O)NC2CCCCCCC2)ccc1[N+](=O)[O-] | -141*
O=C(Nc1ccc(N2CCOCC2)c(Cl)c1)c1ccccc1Cl | -66*
COCC(=O)Nc1cc(C(=O)Nc2ccccc2)ccc1Cl | -79*
O=C(NC(=S)Nc1ccc(N2CCOCC2)c(Cl)c1)c1cccs1 | -110*
CCCc1cc(C(=O)NC2CCCC2)no1 | -94*
Nc1ccccc1C(=O)Nc1ccc(Cl)cc1Cl | -120*
Cc1cccc(NC(=O)c2ccoc2C)n1 | -86*
c1ccc(-c2cc3n(c2)CCc2ccccc2-3)cc1 | -135*
COc1ccccc1C(=O)CC(=O)c1ccccc1 | -114*
COc1ccc(NC(=O)C(=S)NC2CCCCC2)cc1 | -125*
O=C(Nc1nnc(Cc2ccccc2)s1)c1cccs1 | -128*
CC(=O)Nc1cccc(-c2csc(Nc3ccc(C)cn3)n2)c1 | -66*
O=C(c1ccc(Br)cc1)c1coc2ccc(O)cc12 | -92*
COc1ccccc1-c1cnn2c(NCCc3ccccc3)cc(C)nc12 | -112*
CS(=O)(=O)n1nc(-c2ccc(Cl)cc2)nc1SCc1ccccc1 | -112*
CC1CCC(C(C)C)C(OC(=O)Cn2c(-c3ccccc3)[n+](C)c3ccccc32)C1 (configuration not stated) | 77
COc1cccc(-c2cc(C(=O)NCCCn3ccnc3)c3ccccc3n2)c1 | -70*
O=C(CCC1CCCCC1)Nc1nccs1 | -62*
O=C(CCCC(=O)N1CCN(c2ccccc2F)CC1)c1ccccc1 | -76*
CC(=O)Nc1cccc(C(=O)N/N=C/c2ccc(F)cc2)c1 | -115*
Clc1ccc(/C=C/c2nc3ccccc3[nH]2)cc1 | 61
Cc1cc(=O)[nH]c(N/N=C/c2ccccn2)n1 | 74
CCCc1cc(=O)n2c(nc3ccccc32)[nH]1 | -66*
Cc1ccc(Nc2nnc(-c3ccc4c(c3)OCO4)o2)c(C)c1 | -93*
SMILES | aSyn 5UTR act
O=C1NC(c2cccc(Br)c2)=N/C1=C\c1ccco1 | -106*
CCc1cccc(NC(=O)c2ccc(Br)o2)c1 | -116*
COC(=O)c1cccc(NC(=O)NC(=O)c2ccccc2Cl)c1 | 95
Fc1ccc(-c2cn3cc(C(F)(F)F)cc(Cl)c3n2)cc1 | -101*
O=C(Nc1cccc(O)c1)c1c(O)c2ccccc2[nH]c1=O | -92*
O=C(COc1ccc2ccccc2c1)Nc1cccnc1Cl | -77*
COc1ccccc1C(=O)Nc1ccc2c(c1)nc(CCNC(C)=O)n2C | -73*
N/C(=N\OC(=O)c1ccc(F)cc1)c1ccccc1 | -298*
c1ccc(-c2nc(C3CCCCC3)no2)cc1 | -204*
COc1cc(C(=O)Nc2ccc3c(c2)OCCO3)ccc1OC(C)C | -163*
CCOC(=O)c1ccc(N/C=C/C(=O)c2ccccc2)cc1 | -188*
CCOC(=O)Cn1c(=NC(=O)c2ccc([N+](=O)[O-])s2)sc2ccccc21 | -180*
CN(C)CCN(C(=O)c1ccc2c(c1)CCCC2)c1nc2cc3c(cc2s1)OCCO3 | -75*
O=C(CSC(=S)N1CCSCC1)c1ccc(Cl)cc1 | -152*
O=C(CCSc1ccccc1)Nc1nc2c(s1)CCCC2 | -86*
Cc1cc(NS(=O)(=O)c2ccc(NC(=O)c3cc4c(=O)n5ccccc5nc4s3)cc2)nc(C)n1 | -79*
Cc1cc2cc(CN(Cc3ccco3)S(=O)(=O)c3c(C)ccc4nsnc34)c(=O)[nH]c2cc1C | 89
CC(=O)Nc1ccc(C2CC(c3ccc(Cl)cc3)=NN2c2ccccc2)cc1 (configuration not stated) | -79*
CCn1cnc2sc(-c3ccccc3)cc2c1=O | -130*
COc1ccc(/C=N/N2CCN(c3ccccc3OC)CC2)cc1Br | -101*
O=c1cc(-c2cccc(Br)c2)oc2cccc(O)c12 | -141*
COc1ccc2nc(N3CCC(C)CC3)c(C#N)cc2c1 | -175*
COc1ccc2oc(C(=O)Nc3nc4ccccc4[nH]3)c(C)c2c1 | -102*
CCOc1ccc(NC(=O)c2cccs2)c([N+](=O)[O-])c1 | -219*
COc1ccccc1N1CCN(/N=C\c2ccc(C)o2)CC1 | -98*
SMILES | aSyn 5UTR act
CCOC(=O)c1sc(NC(=O)c2ccc(CC)s2)nc1C | -133*
Cc1cc(/C=N/NC(=O)c2ccccc2F)c(C)n1-c1ccccc1 | -133*
O=C(c1ccc(F)cc1)c1cc2ccc(O)cc2oc1=O | -62*
Cc1ccc(Nc2ncnc3ccccc23)cc1 | -114*
COc1cccc(/C=C/C(=O)c2c(O)cc(C)oc2=O)c1O | -111*
c1ccc(-c2ccc(-c3[nH]ncc3CN3CCC(N4CCSCC4)CC3)cc2)cc1 | -143*
CN(C)c1cc(N/N=C/c2ccc(Cl)cc2)nc(N(C)C)n1 | -64*
CC(=O)Nc1ccc(NC(=O)/C(Cl)=C/c2ccccc2)cc1 | -117*
COc1ccc(/C=N/Nc2nc3ccccc3[nH]2)cc1OC | -228*
C/C(=N/Nc1ccnc2cc(Cl)ccc12)c1ccc(N)cc1 | -177*
COc1cc(O)c2c(=O)c3c(OC)c(O)ccc3oc2c1 | -78*
CCCCNC(=O)N(C)c1nc2ccccc2s1 | -133*
CC1CCc2nc(/C(C#N)=C/c3cccnc3)sc2C1 (configuration not stated) | -192*
O=C(c1cc(COc2c(F)cccc2F)on1)N1C[C@H]2CC[C@H]1C2 | -114*
O=C(Nc1ccccc1F)C1COc2ccccc2O1 (configuration not stated) | -91*
O=[N+]([O-])c1ccccc1-c1ccc(C(=S)N2CCCC2)o1 | -132*
CCN(CC)c1ccc(/C=N/NC(=O)c2c(Cl)cnn2C)c(O)c1 | 90
COc1ccc(NC(=O)/C(C#N)=C\c2ccc(Br)o2)cc1 | -114*
O=C(N/N=C\c1ccc(Oc2ccccc2)cc1)c1csnn1 | -96*
CCc1ccc2oc(C(=O)Nc3nonc3CC)c(C)c2c1 | -135*
Oc1ccc(Nc2nc3ccccc3nc2Nc2ccc(O)cc2)cc1 | 108
COc1ccc(C(=O)c2c[nH]c3ccccc23)cc1 | -196*
Cc1ccc(-c2nc3nc4ccccc4nc3n2Cc2ccco2)cc1 | -125*
CCOc1ccc(OCC(=O)NCCS(=O)(=O)N2CCN(c3ccc(F)cc3)CC2)cc1 | -72*
Cc1cc(-c2nnc(-c3cccc(Cl)c3)o2)no1 | -171*
SMILES | aSyn 5UTR act
O=C(Nc1cccc(F)c1)c1c(O)c2ccccc2[nH]c1=O | -140*
Cc1cc(C)n(-c2nnc(NC34CC5CC(CC(C5)C3)C4)nn2)n1 | -172*
Brc1ccc(-c2noc(C3CCCCC3)n2)cc1 | -143*
CCCCOc1ccc(N2C(=O)CC(N(O)c3ccccc3)C2=O)cc1 (configuration not stated) | -85*
CC(/C=N/NC(=O)c1nn(C)c(C)c1Br)=C\c1ccccc1 | -122*
O=[N+]([O-])c1ccc(N/N=C/c2cn(-c3ccccc3)nc2-c2ccccc2)cc1 | -71*
COc1ccc2c(c1OC)C(=O)N(c1cccc(C(F)(F)F)c1)C2 | -192*
Cc1ccc(SCc2cn3ccccc3n2)cc1 | -97*
O=C1c2ccccc2C(=O)N1CCc1ccccc1 | -70*
